Assay outcomes as filed in PubChem BioAssay.
ELG1 genotox = inducers of genotoxicity in HEK293T ELG1-luciferase cells. actives 1.3% (n = 330,000). HEK293T ELG1-luciferase reporter, luminescence, 16 h. Potency, µM (titrated, usually from 46 µM), inactives show at the top dose activity change, positive = activation, most hits filed as activators; further: % of control where 0% means no effect; nearly all actives have a fitted effect of over 60% in size
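Reporter readout depends on ELG1 protein level, which increases with genetic stress. After 16 hr compound exposure at 37 °C, luciferase activity was quantified using ONE-Glo.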
FLuc modulator = inhibits or activates purified firefly luciferase, miR-21 counter-screen. Potency, µM (titrated, usually from 57.5 µM), inactives show at the top dose activity change, negative = inhibition, hits mostly inhibitors. actives 6.9% (n = 360,000). purified FLuc, Km substrates, luminescence inhibition. P08659;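 further: plate controls were vehicle for no effect and reference inhibitor for full effect; nearly all actives have a fitted effect of over 55% in size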
Target sequence (P08659 whole entry, looked up): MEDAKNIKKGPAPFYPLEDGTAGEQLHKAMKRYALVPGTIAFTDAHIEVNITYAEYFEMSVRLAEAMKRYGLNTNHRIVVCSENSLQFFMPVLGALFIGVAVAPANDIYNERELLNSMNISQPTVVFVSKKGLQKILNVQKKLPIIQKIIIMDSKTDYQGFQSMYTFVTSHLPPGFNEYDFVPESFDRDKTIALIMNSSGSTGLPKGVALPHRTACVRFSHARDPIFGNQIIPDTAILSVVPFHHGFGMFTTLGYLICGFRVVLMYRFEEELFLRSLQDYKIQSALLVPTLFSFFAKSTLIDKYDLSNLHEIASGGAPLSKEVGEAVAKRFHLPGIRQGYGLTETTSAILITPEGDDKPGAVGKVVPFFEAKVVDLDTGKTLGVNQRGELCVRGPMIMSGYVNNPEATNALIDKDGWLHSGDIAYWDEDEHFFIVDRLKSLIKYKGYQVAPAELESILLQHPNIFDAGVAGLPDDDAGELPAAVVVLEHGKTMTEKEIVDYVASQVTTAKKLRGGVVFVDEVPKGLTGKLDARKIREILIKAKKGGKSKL
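Purified P. pyralis luciferase (10nM final) with 10uM D-luciferin and 10uM ATP (Km levels) in 50mM Tris acetate pH 7.5, 10mM Mg acetate, 0.01% Tween-20, 0.05% BSA; qHTS 6-point titration, ~60 µM downward; luminescence read.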
Rab9 promoter act = activators of Rab9 promoter; Potency, µM (doses to about 9.22 µM), inactives show top-dose activation, negative = inhibition, most hits filed as activators; AID 485297; actives 2.8% (n = 320,000); Huh7 Rab9 promoter-luciferase reporter, luminescence, 24 h; further: % of control where 0% means no effect; nearly all actives have a fitted effect of over 60% in size
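Huh7 cells stably carrying a Rab9 promoter-luciferase reporter, 1500 cells per well in OP-MEM I with 10% FBS, treated with compound 24 hours at 37C. Luciferase activity read by luminescence after 10 minutes with Amplite reagent.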
SMN2 splice enh = enhancers of SMN2 splice variant expression; HEK293 SMN2-luciferase splicing reporter, luminescence, 30-36 h; Potency, µM (doses to about 46.1 µM), for the others: top-dose activity change, positive = activation, usual class: activators; actives 2.8% (n = 210,000); further: % of control where 0% means no effect; nearly all actives have a fitted effect of over 55% in size
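qHTS luciferase splicing reporter: luminescence rises when SMN2 exon 7 is included in transfected HEK293 cells. Compound exposure lasted 30-36 h at 37C, with 4.5 mM final sodium butyrate as control, followed by a ONE-Glo read.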
NPC1 prom act = NPC1 promoter activation. AID 485313. Potency, µM (titrated, usually from 9.22 µM), for the others: top-dose activation, most hits filed as activators. Huh7 NPC1 promoter luciferase reporter, 24 h. actives 2.4% (n = 320,000); further: % of control where 0% means no effect; nearly all actives have a fitted effect of over 60% in size
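Cells: Huh7 expressing luciferase under the NPC1 promoter, 1500/well. Seeded 2 h, compound added, incubated 24 h at 37 °C. Luciferase reagent, 10 min ambient, then luminescence.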
Numbers without * were called inactive; ? = inconclusive; nt = not tested or not shown; [ ] = another dose, or the depositor's remark. Shown are actives, neighbours in structure and some others; about 7.5% of the full set was active somewhere. The call rests on the fitted dose curve; in most records, active means well fitted curve in the direction sought with a large enough effect; inconclusive means small, poorly fitted or top-dose-only effect, or another doubt; inactive means no such curve, though single readings can be large; an effect the other way counts as inactive or inconclusive. Potency means the concentration at half of the fitted maximal effect.

SMILES	ELG1 genotox	FLuc modulator	Rab9 promoter act	SMN2 splice enh	NPC1 prom act
COc1ccc(C(O)c2nc3ccccc3n2C(C)C)cc1 (stereo not given)	-4%	-1%	-5%	nt	-9%
Cn1nccc1C(=O)N1CCN(S(=O)(=O)c2ccc(Br)s2)CC1	5%	-1%	20%	nt	13%
CC(=O)c1ccccc1OCC(=O)Nc1cccc(S(=O)(=O)N2CCCC2)c1	-2%	17µM*	-1%	nt	7%
O=C(Nc1ccc(Br)cc1)c1ccco1	7.1µM*	13µM*	3.2µM*	11µM*	?
O=C(Nc1nnc(C2CC2)s1)C1Cc2ccccc2CN1C(=O)c1ccco1 (stereo not given)	2%	?	6%	23%	-1%
COCC(=O)N(C)C1(c2nnnn2CCOC(=O)Nc2cccc3ccccc23)CCCC1	0%	2%	-3%	-2%	-3%
O=C1NN(c2ccc(Br)cc2)C(=O)/C1=C\c1ccc(O)cc1O	-3%	?	4%	nt	7%
O=C(Nc1cccc(-c2nc3ccccc3[nH]2)c1)c1ccccn1	-19%	13µM*	16%	nt	14%
COc1cc(/C=C/C(=O)c2c(O)cc(C)oc2=O)cc(OC)c1O	-2%	-16%	2%	-30%	1%
CCCc1cc(C(=O)Nc2cccc([N+](=O)[O-])c2)cs1	14%	11µM*	?	nt	?
O=C(Nc1nc2c(s1)COc1ccccc1-2)c1cccs1	0%	13µM*	10%	-18%	16%
CCOC(=O)c1ccc(N/C=C/C(=O)C(C)(C)C)cc1	?	3µM*	3.5µM*	?	3.5µM*
CCOc1ccc(/C=C2\SC(=S)N(CCC(=O)Nc3ccccc3C(=O)O)C2=O)cc1	6%	15µM*	?	nt	2%
C=CCn1c(SCc2c(C)noc2C)nc2cc(C(=O)O)ccc2c1=O	?	8%	-20%	20%	-22%
COc1ccc(/C=C(\NC(=O)c2ccc(Cl)cc2)C(=O)NCCCn2ccnc2)cc1OC	4%	1%	-4%	nt	-1%
Cc1ccnc(SCc2cn3c(C)cc(C)nc3n2)n1	6%	0%	-2%	23%	-2%
Cc1c(CCC(=O)N[C@@H](CC(C)C)C(=O)O)c(=O)oc2cc3oc4c(c3cc12)CCCC4	4%	17µM*	-7%	nt	-3%
CCN1CCN(c2ncnc3c2cnn3-c2ccc(C)cc2)CC1	nt	11µM*	nt	nt	nt
CCOc1ccc(-n2c(C)cc(/C=C3/C(=N)N4C(=NC3=O)SN=C4S(C)(=O)=O)c2C)cc1	4%	17µM*	-2%	-6%	-1%
CC(C)c1ccc(NC(=S)NNC(=O)c2cccs2)cc1	?	21µM*	?	?	?
C/C(=N\NC(=O)c1ccn(C)n1)c1ccc(NC(=O)c2cccc(F)c2)cc1	2%	-2%	?	nt	?
Cc1cc(/C=C2/C(=O)NN(c3ccccc3)C2=O)c(C)n1-c1cccc(O)c1	?	0.13µM*	3.5µM*	-25%	1.6µM*
COc1ccc(OC)c2sc(NC(=O)c3ccc(Br)s3)nc12	0%	1%	-7%	16%	1%
Cc1ccc(C(=O)NN=CC(=O)c2ccccc2)c(C)c1	2.3µM*	nt	nt	nt	nt
CCN(CC)c1ccc(NC(=O)C2=CC=CN3CCS(=O)(=O)N=C23)cc1	12%	3µM*	?	nt	17%
SMILES	ELG1 genotox	FLuc modulator	Rab9 promoter act	SMN2 splice enh	NPC1 prom act
O=C(Nc1ccccc1O)c1ccc(NS(=O)(=O)c2cccc3cccnc23)cc1	16µM*	?	?	nt	3%
COC(=O)CSc1cc([N+](=O)[O-])ccc1NC(=O)OC	10%	-5%	1%	-7%	1%
COc1ccc(-c2noc(-c3ccc(NC4CCCC4)c([N+](=O)[O-])c3)n2)cc1OC	nt	13µM*	nt	nt	nt
C/C(=N/NC(=O)c1ccco1)c1cccc(NC(=O)c2ccc(C)o2)c1	5%	15µM*	19%	17%	-1%
O=C(CSc1nnc(-c2cccs2)o1)N1CCOCC1	4%	0%	0%	-1%	-1%
O=C(O)c1ccccc1NC(=S)NC(=O)c1cccc2ccccc12	-2%	-19%	-3%	3%	-3%
O=[N+]([O-])c1ccc2c(c1)ncn2-c1ccccc1	-1%	-9%	-1%	-9%	6%
